Laboratory results from the supplement of paper PMC8371130.
Structures can show the parent of a compound that is named as a salt.

System: HL-1
Assay: relative cell viability (CellTiter-Glo) vs DMSO control (% of DMSO control); higher = more viable cells
Outline: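 One day after HL-1 mouse atrial cardiomyocytes were plated (1000 cells per well, 384-well plates) with compounds at 40, 200, 1000 or 5000 nM in 0.01% DMSO, they were transferred to a hypoxic workstation at 1% O2. After 48 h there, the cells were reoxygenated for 24 h in a normal incubator, and comparison cells stayed in normoxia throughout the same time. Cell viability was quantified with CellTiter-Glo luminescence and normalised to vehicle-treated control cells.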

[1] = oxygen condition: hypoxia 48 h (1% O2) + reoxygenation 24 h, 40 nM
[2] = oxygen condition: hypoxia 48 h (1% O2) + reoxygenation 24 h, 200 nM
[3] = oxygen condition: hypoxia 48 h (1% O2) + reoxygenation 24 h, 1000 nM
[4] = oxygen condition: hypoxia 48 h (1% O2) + reoxygenation 24 h, 5000 nM
[5] = oxygen condition: normoxia 72 h, 40 nM
[6] = oxygen condition: normoxia 72 h, 200 nM
[7] = oxygen condition: normoxia 72 h, 1000 nM
[8] = oxygen condition: normoxia 72 h, 5000 nM

SMILES	relative cell viability [1]	relative cell viability [2]	relative cell viability [3]	relative cell viability [4]	relative cell viability [5]	relative cell viability [6]	relative cell viability [7]	relative cell viability [8]
CN(C)CC/C=C1/c2ccccc2Sc2ccc(Cl)cc21 [Chlorprothixene]	105	112	102	115	108	107	118	118
C=C1CC[C@H](O)C/C1=C/C=C1\CCC[C@]2(C)[C@@H]([C@H](C)/C=C/[C@H](C)C(C)C)CC[C@@H]12 [Vitamin D2]	102	99.8	111	112	107	105	109	110
CC(=O)[C@H]1CC[C@H]2[C@@H]3CC=C4C[C@@H](O)CC[C@]4(C)[C@H]3CC[C@]12C [Pregnenolone]	100	103	106	117	101	101	105	107
Cc1c(N(C)C)c(=O)n(-c2ccccc2)n1C [Amidopyrine]	107	111	109	114	107	105	110	118
COc1cc2ncnc(Nc3ccc(F)c(Cl)c3)c2cc1OCCCN1CCOCC1 [Gefitinib]	106	114	122	100	101	112	99.4	100
NCCc1c[nH]cn1 [Histamine Phosphate]	99.7	101	96.7	108	98.8	101	97.7	109
CC(C)(Oc1ccc(Cl)cc1)C(=O)O [Clofibric acid]	106	105	108	115	104	106	104	109
CC[C@]1(O)C[C@@H]2CN(CCc3c([nH]c4ccccc34)[C@@](C(=O)OC)(c3cc4c(cc3OC)N(C)[C@H]3[C@@](O)(C(=O)OC)[C@H](OC(C)=O)[C@]5(CC)C=CCN6CC[C@]43[C@@H]65)C2)C1 [Vinblastine]	35.3	41.6	43.5	37.2	28	32.3	36	35.9
OCCN1C[C@H](O)[C@@H](O)[C@H](O)[C@H]1CO [Miglitol]	104	104	119	108	101	102	106	117
CNC(=O)c1cc(Oc2ccc(NC(=O)Nc3ccc(Cl)c(C(F)(F)F)c3)cc2)ccn1 [Sorafenib]	104	105	116	114	109	101	118	114
CN1C2CCCC1CC(NC(=O)c1nn(C)c3ccccc13)C2 (stereo not drawn) [Granisetron HCl]	103	102	106	101	101	102	105	102
O=P(O)(O)C(Cl)(Cl)P(=O)(O)O [Clodronate Disodium]	114	114	114	115	117	111	113	113
C=CC[N+]1([C@H]2C[C@H]3[C@@H]4CC[C@H]5C[C@H](O)[C@@H](N6CCOCC6)C[C@]5(C)[C@H]4CC[C@]3(C)[C@H]2OC(C)=O)CCCC1 [Rocuronium bromide]	104	105	116	110	104	104	104	107
CS(=O)(=O)c1ccc([C@@H](O)[C@@H](CO)NC(=O)C(Cl)Cl)cc1 [Thiamphenicol]	104	104	109	104	101	96.9	95.9	86.5
COc1cccc2c1C(=O)c1c(O)c3c(c(O)c1C2=O)C[C@@](O)(C(C)=O)C[C@@H]3O[C@H]1C[C@H](N)[C@H](O)[C@H](C)O1 [Daunorubicin HCl]	56.7	30.5	17.2	2.34	62.6	29.6	10.3	2.68
NC[C@H]1CC[C@H](C(=O)O)CC1 [Tranexamic acid]	99.9	102	100	104	101	104	102	112
COCCCC/C(=N\OCCN)c1ccc(C(F)(F)F)cc1 [Fluvoxamine maleate]	101	109	94.9	94.7	109	98.3	106	95.2
CC1(C)Cc2c(-c3ccccc3)c(-c3ccc(Cl)cc3)c(CC(=O)O)n2C1 [Licofelone]	97.3	94.8	97.1	105	92.9	96.5	93.5	108
O=C(O)c1ccc(NC(=O)[C@H](Cc2ccc(O)cc2)NC(=O)c2ccccc2)cc1 [Bentiromide]	104	104	101	102	103	106	99.5	111
C[C@@](Cc1ccc(O)c(O)c1)(NN)C(=O)O [Carbidopa]	101	100	101	106	96.4	96.4	102	110
Cn1c(CNc2ccc(C(=N)N)cc2)nc2cc(C(=O)N(CCC(=O)O)c3ccccn3)ccc21	104	96	102	108	102	102	102	106

SMILES	relative cell viability [1]	relative cell viability [2]	relative cell viability [3]	relative cell viability [4]	relative cell viability [5]	relative cell viability [6]	relative cell viability [7]	relative cell viability [8]
CC(=O)O[C@@]12CO[C@@H]1C[C@H](O)[C@@]1(C)C(=O)[C@H](O)C3=C(C)[C@@H](OC(=O)[C@H](O)[C@@H](NC(=O)OC(C)(C)C)c4ccccc4)C[C@@](O)([C@@H](OC(=O)c4ccccc4)[C@H]21)C3(C)C [Docetaxel]	26.9	24.1	27.2	29.3	19.3	23	22.6	23.6
O=C(O)c1ccc(-n2nc(-c3ccccc3O)nc2-c2ccccc2O)cc1 [Deferasirox]	93.2	100	99.7	88.1	97	104	94.3	42.9
CN1C[C@@H]2C[C@H]1CN2c1cc2c(cc1F)c(=O)c(C(=O)O)cn2C1CC1 [Danofloxacin Mesylate]	106	104	111	108	111	101	103	107
CC(=O)Oc1ccc(C(c2ccc(OC(C)=O)cc2)c2ccccn2)cc1 [Bisacodyl]	103	100	109	111	101	115	101	101
Nc1[nH]cnc2ncnc1-2 [Adenine]	101	97.9	98.1	109	102	95.5	98.6	106
N=C(N)NC(=O)c1nc(Cl)c(N)nc1N [Amiloride hydrochloride]	103	105	100	110	106	105	96.6	109
N=C(N)NC(=N)NCCc1ccccc1 [Phenformin hydrochloride]	101	95.3	99.6	74.1	101	103	104	71.8
CC[C@H]1OC(=O)[C@H](C)[C@@H](O[C@H]2C[C@@](C)(OC)[C@@H](O)[C@H](C)O2)[C@H](C)[C@@H](O[C@@H]2O[C@H](C)C[C@H](N(C)C)[C@H]2O)[C@](C)(O)C[C@@H](C)/C(=N\OCOCCOC)[C@H](C)[C@@H](O)[C@]1(C)O [Roxithromycin]	101	106	101	106	101	100	103	112
COC(=O)C1=C(C)NC(C)=C(C(=O)OC(C)C)C1c1cccc2nonc12 (stereo not drawn) [Isradipine]	106	111	106	104	108	97.7	102	110
Cc1nc(Nc2ncc(C(=O)Nc3c(C)cccc3Cl)s2)cc(N2CCN(CCO)CC2)n1 [Dasatinib]	71.8	87.1	80.2	90.2	85.9	88.5	82.1	89.2
Nc1cccc2c1CN(C1CCC(=O)NC1=O)C2=O (stereo not drawn) [Lenalidomide]	108	110	109	111	113	117	117	114
COc1cc2nccc(Oc3ccc(NC(=O)C4(C(=O)Nc5ccc(F)cc5)CC4)cc3)c2cc1OC	109	112	111	115	112	110	107	120
O=C1[C@@H]2[C@H]3CC[C@H](C3)[C@@H]2C(=O)N1C[C@@H]1CCCC[C@H]1CN1CCN(c2nsc3ccccc23)CC1 [Lurasidone HCl]	96.8	101	100	99.9	101	104	102	102
O=C(Nc1c(Cl)cncc1Cl)c1ccc(OC(F)F)c(OCC2CC2)c1 [Roflumilast]	101	82.1	92.9	99	90.6	84.6	93.7	93.6
CCc1c2c(nc3ccc(OC(=O)N4CCC(N5CCCCC5)CC4)cc13)-c1cc3c(c(=O)n1C2)COC(=O)[C@]3(O)CC [Irinotecan]	99.9	90.1	51.8	28.7	95.2	83.4	64.9	22.8
CCOC(=O)C1=C(C)NC(C)=C(C(=O)OC)C1c1cccc(Cl)c1Cl (stereo not drawn) [Felodipine]	101	105	88.9	98.7	99.1	101	98	101
COc1ccccc1OCC(O)CN1CCN(CC(=O)Nc2c(C)cccc2C)CC1 (stereo not drawn) [Ranolazine dihydrochloride]	88.7	89.7	86.8	108	98.5	97.1	98.8	110
O=C(O)/C=C/c1ccc(Cn2ccnc2)cc1 [Ozagrel HCl]	103	102	102	96.7	90.2	96.8	104	97.8
CC(=O)/N=c1/sc(S(N)(=O)=O)nn1C [Methazolamide]	100	109	108	109	110	105	99.7	108
Cc1cc(C2CCCCC2)n(O)c(=O)c1 [Ciclopirox]	95.4	92.3	80.4	5.32	87.8	69.4	20	2.16
